From PubChem BioAssay (NCATS)
Inconclusive results are not listed. Activity calls are given as the source filed them. Unless noted, calls follow the shape of the full dose curve. Residues, ends and D or L forms follow the SMILES beside them.

What was measured:
[1] = qHTS for Inhibitors of the Functional Ribonucleoprotein Complex (vRNP) of Lassa (LASV) Arenavirus: LASV Primary Screen - GLuc reporter signal (AID 1347082; calls by dose curve; tested in HEK293 reporter line; also: nearly all actives have a fitted effect of over 60% in size)
[2] = qHTS for Inhibitors of the Functional Ribonucleoprotein Complex (vRNP) of Lassa (LASV) Arenavirus: Viability assay - alamar blue signal for LASV Primary Screen (AID 1347083; calls by dose curve; tested in HEK293 reporter line; also: nearly all actives have a fitted effect of over 80% in size)
[3] = qHTS for Inhibitors of the Functional Ribonucleoprotein Complex (vRNP) of Lymphocytic Choriomeningitis Arenaviruses (LCMV): Viability assay - alamar blue signal for LCMV Primary Screen (AID 1347085; calls by dose curve; tested in HEK293 reporter line; also: nearly all actives have a fitted effect of over 80% in size)
[4] = target: Nucleoprotein (Lymphocytic choriomeningitis virus (strain Armstrong)) (UniProt P09992); experiment: qHTS for Inhibitors of the Functional Ribonucleoprotein Complex (vRNP) of Lymphocytic Choriomeningitis Arenaviruses (LCMV): LCMV Primary Screen - GLuc reporter signal (AID 1347086); also: nearly all actives have a fitted effect of over 70% in size

Measured: Potency
Also: series mostly up to about 57 µM.

Sequence of Nucleoprotein (Lymphocytic choriomeningitis virus (strain Armstrong)) (P09992 whole entry, looked up): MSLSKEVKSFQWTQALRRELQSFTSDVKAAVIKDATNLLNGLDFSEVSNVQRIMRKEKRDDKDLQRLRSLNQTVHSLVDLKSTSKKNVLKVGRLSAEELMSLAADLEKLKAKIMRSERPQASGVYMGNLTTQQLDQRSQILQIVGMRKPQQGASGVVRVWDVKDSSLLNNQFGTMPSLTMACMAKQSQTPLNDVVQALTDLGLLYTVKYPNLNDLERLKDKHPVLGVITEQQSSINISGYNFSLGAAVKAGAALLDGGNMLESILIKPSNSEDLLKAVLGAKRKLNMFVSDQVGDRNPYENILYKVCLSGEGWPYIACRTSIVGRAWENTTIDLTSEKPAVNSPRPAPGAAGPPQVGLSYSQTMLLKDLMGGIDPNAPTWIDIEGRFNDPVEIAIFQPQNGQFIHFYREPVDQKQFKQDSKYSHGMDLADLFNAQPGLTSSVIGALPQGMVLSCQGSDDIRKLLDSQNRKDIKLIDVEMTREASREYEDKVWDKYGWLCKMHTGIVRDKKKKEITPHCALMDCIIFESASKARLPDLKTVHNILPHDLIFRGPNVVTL

CCCC(=O)OCOC(=O)C1=C(C)NC(C)=C(C(=O)OC)C1c1cccc(Cl)c1Cl (stereo not given)
inactive: [1] | [2] | [3] | [4]

CC(=O)Nc1c(I)c(NC(C)=O)c(I)c(C(=O)O)c1I
inactive: [1] | [2] | [3] | [4]

O=C(O)c1[nH]n(-c2ccc(S(=O)(=O)O)cc2)c(=O)c1N=Nc1ccc(S(=O)(=O)O)cc1
inactive: [1] | [2] | [3] | [4]

CCOc1ccccc1OCC1CNCCO1 (stereo not given)
inactive: [1] | [2] | [3] | [4]

CC(=O)c1ccc(S(=O)(=O)NC(=O)NC2CCCCC2)cc1
inactive: [1] | [2] | [3] | [4]

COC(=O)c1ccc(O)cc1
inactive: [1] | [2] | [3] | [4]

Cc1[nH]cnc1-c1ccc(Cl)cc1
inactive: [1] | [2] | [3] | [4]

Cc1ccc(Nc2nccc(N(C)c3ccc4c(C)n(C)nc4c3)n2)cc1S(N)(=O)=O
inactive: [1] | [2] | [3] | [4]

CN1Cc2cc(C(=O)N3CCC(C4CCNCC4)CC3)ccc2NC(CC(=O)O)C1=O (stereo not given)
inactive: [1] | [2] | [3] | [4]

Cc1ccc(C(=O)C(=O)O)cc1C
inactive: [1] | [2] | [3] | [4]

Cc1ccc(O)c2ncccc12
inactive: [1] | [2] | [3] | [4]

CCOC(=O)NNc1ccc(N(CC)CC(C)O)nn1 (stereo not given)
inactive: [1] | [2] | [3] | [4]

COCCOC(=O)C1=C(C)NC(C)=C(C(=O)OC(C)C)C1c1cccc([N+](=O)[O-])c1 (stereo not given)
inactive: [1] | [2] | [3] | [4]

COc1cc(C(=O)N2CCCCCCC2)cc(OC)c1OC
inactive: [1] | [2] | [3] | [4]

Nc1nc(N)nc(-c2cc(Cl)ccc2Cl)n1
inactive: [1] | [2] | [3] | [4]

CC(C)(C)NC[C@H](O)COc1cccc2c1CCCC2=O
inactive: [1] | [2] | [3] | [4]

COc1ccccc1OCC(O)CO (stereo not given)
inactive: [1] | [2] | [3] | [4]

CCC(Cc1c(I)cc(I)c(N)c1I)C(=O)O (stereo not given)
inactive: [1] | [2] | [3] | [4]

N#CSCC(=O)O
inactive: [1] | [2] | [3] | [4]

O=C(O)C(S)C(S)C(=O)O (stereo not given)
inactive: [1] | [2] | [3] | [4]

CCCCCCCCCCCCSCCOCCO
inactive: [1] | [2] | [3] | [4]

CC(C)(C)NC[C@H](O)COc1nsnc1N1CCOCC1
inactive: [1] | [2] | [3] | [4]

CCCCCCCC/C=C\CCCCCCCC(=O)NCc1ccc(O)c(OC)c1
inactive: [1] | [2] | [3] | [4]

CC(=O)OCC(=O)[C@@]1(O)CC[C@H]2[C@@H]3CCC4=CC(=O)CC[C@]4(C)[C@H]3C(=O)C[C@@]21C
inactive: [1] | [2] | [3] | [4]

CC1(C)S[C@@H]2[C@H](NC(=O)C(c3ccccc3)S(=O)(=O)O)C(=O)N2[C@H]1C(=O)O (stereo not given in full)
inactive: [1] | [2] | [3] | [4]

Nc1ccc(O)cc1
inactive: [1] | [2] | [3] | [4]

CC(=O)O[C@@H]1CC2C3CCc4cc(OC(=O)c5ccccc5)ccc4C3CCC2(C)[C@H]1OC(C)=O (stereo not given in full)
inactive: [1] | [2] | [3] | [4]

CC(=O)[C@@]1(O)CC[C@H]2[C@@H]3C[C@H](C)C4=CC(=O)C=C[C@]4(C)[C@@]3(F)[C@@H](O)C[C@@]21C
inactive: [1] | [2] | [3] | [4]

CC(C(=O)O)c1ccc(C(=O)c2ccccc2)s1 (stereo not given)
inactive: [1] | [2] | [3] | [4]

CC(=O)OCC(=O)[C@@]1(O)CC[C@H]2[C@@H]3CCC4=CC(=O)C=C[C@]4(C)[C@@]3(F)[C@@H](O)C[C@@]21C
inactive: [1] | [2] | [3] | [4]

O=C(N/N=C/c1ccccc1O)c1ccncc1
inactive: [1] | [2] | [3] | [4]

CC(COc1ccccc1)NN (stereo not given)
inactive: [1] | [2] | [3] | [4]

NS(=O)(=O)c1ccc(Cl)c(S(N)(=O)=O)c1
inactive: [1] | [2] | [3] | [4]

O=C(O)CNC(=O)c1ccccc1
inactive: [1] | [2] | [3] | [4]

NS(=O)(=O)c1cc2c(cc1Cl)NC(CC1CCCC1)NS2(=O)=O (stereo not given)
inactive: [1] | [2] | [3] | [4]

C[C@H](NC(CCc1ccccc1)C(=O)O)C(=O)N1CCC[C@H]1C(=O)O (stereo not given in full)
inactive: [1] | [2] | [3] | [4]

C[C@]12C=CC(=O)C=C1[C@@H](F)C[C@@H]1[C@@H]2[C@@H](O)C[C@@]2(C)[C@H]1CC[C@]2(O)C(=O)CO
inactive: [1] | [2] | [3] | [4]

O=C1NCC2(CCN(CCc3ccccc3)CC2)O1
inactive: [1] | [2] | [3] | [4]

CCOc1nc2cccc(C(=O)O)c2n1Cc1ccc(-c2ccccc2-c2nn[nH]n2)cc1
inactive: [1] | [2] | [3] | [4]

CN(C)[C@@H]1C(=O)C(C(N)=O)=C(O)[C@@]2(O)C(=O)C3=C(O)c4c(O)cccc4C[C@H]3C[C@@H]12
inactive: [1] | [2] | [3] | [4]

COc1ccc(NS(=O)(=O)c2ccc(N)cc2)nn1
inactive: [1] | [2] | [3] | [4]

CCC(C(=O)NC(=O)NC(C)=O)c1ccccc1 (stereo not given)
inactive: [1] | [2] | [3] | [4]

CC[C@H](C)[C@H](N)C(=O)O
inactive: [1] | [2] | [3] | [4]

COc1ccc(C(=O)N2CCN(CC(=O)N3CCOCC3)CC2)cc1
inactive: [1] | [2] | [3] | [4]

O=C(O)c1ccccc1C(=O)Nc1ccc(S(=O)(=O)Nc2nccs2)cc1
inactive: [1] | [2] | [3] | [4]

C[C@]12CCC(=O)C=C1CC[C@@H]1[C@@H]2[C@@H](O)C[C@@]2(C)[C@H]1CC[C@]2(O)C(=O)COC(=O)CCC(=O)O
inactive: [1] | [2] | [3] | [4]

O=C(O)COc1nn(Cc2ccccc2)c2ccccc12
inactive: [1] | [2] | [3] | [4]

Nc1ccc(C(=O)O)cc1
inactive: [1] | [2] | [3] | [4]

Cc1nc([N+](=O)[O-])cn1-c1ccc([N+](=O)[O-])cc1
inactive: [1] | [2] | [3] | [4]

CC1(C)O[C@@H]2C[C@H]3[C@@H]4C[C@H](F)C5=CC(=O)C=C[C@]5(C)[C@@]4(F)[C@@H](O)C[C@]3(C)[C@]2(C(=O)CO)O1
inactive: [1] | [2] | [3] | [4]

C[C@]12C=CC(=O)C=C1CC[C@@H]1[C@@H]2C(=O)C[C@@]2(C)[C@H]1CC[C@]2(O)C(=O)CO
inactive: [1] | [2] | [3] | [4]

CC(=O)NC(=O)c1ccccc1O
inactive: [1] | [2] | [3] | [4]

CN1CCN2c3ncccc3Cc3ccccc3C2C1 (stereo not given)
inactive: [1] | [2] | [3] | [4]

CCc1cc(S(=O)(=O)O)c2cc(C(C)C)cccc1-2
inactive: [1] | [2] | [3] | [4]

CCCC(=O)O[C@]1(C(=O)COC(=O)CC)CC[C@H]2[C@@H]3CCC4=CC(=O)CC[C@]4(C)[C@H]3[C@@H](O)C[C@@]21C
inactive: [1] | [2] | [3] | [4]

O=c1cc[nH]c(=O)[nH]1
inactive: [1] | [2] | [3] | [4]

Nc1ccc(S(=O)(=O)NCc2ccccc2)cc1
inactive: [1] | [2] | [3] | [4]

COC(=O)[C@H](Cc1ccccc1)NC(=O)[C@@H](N)CC(=O)O (H-Asp-Phe-OMe)
inactive: [1] | [2] | [3] | [4]

CCN1CCC[C@H]1CNC(=O)c1c(OC)ccc(Br)c1OC
inactive: [1] | [2] | [3] | [4]

Clc1ccc2c(c1)Nc1ccccc1S2
inactive: [1] | [2] | [3] | [4]
